Three molecules from PubChem BioAssay (EPA / NIEHS) can be followed below.

Read-out in test [1]: Cyclin D2 (CCND2), CCND2 (gene 894)
Description: LTEA_HepaRG_CCND2: Life Technologies and Expression Analysis (LTEA) Assay for Cyclin D2 (CCND2) using HepaRG (AID 2283449).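 Note: CCND2 transcript measured by TaqMan qRT-PCR and normalised to three housekeeping genes.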 Particulars: mRNA level, 48 h; actives raise or lower the signal. The procedure, abridged: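 Chemicals in 0.5% DMSO, eight half-log concentrations from 100 uM top, were applied in duplicate for 48 h to human HepaRG cells in serum-free induction medium. CCND2 mRNA by TaqMan qRT-PCR, normalised to ACTB/GAPDH/POLR2A; bidirectional fit versus DMSO.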

Read-out in test [2]: Cyclin Dependent Kinase Inhibitor 1A (CDKN1A), CDKN1A (gene 1026)
Description: LTEA_HepaRG_CDKN1A: Life Technologies and Expression Analysis (LTEA) Assay for Cyclin Dependent Kinase Inhibitor 1A (CDKN1A) using HepaRG (AID 2283450). Conditions: mRNA level, 48 h; actives raise or lower the signal. Put shortly: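 Gain or loss of CDKN1A transcript is scored by bidirectional fitting against 0.5% DMSO vehicle. Human HepaRG cultures receive chemicals for 48 h across an 8-point series peaking at 100 uM; expression comes from qRT-PCR.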

Read-out in test [3]: catalase (CAT), CAT (gene 847)
In words: LTEA_HepaRG_CAT: Life Technologies and Expression Analysis (LTEA) Assay for catalase (CAT) using HepaRG (AID 2283452). Conditions: mRNA level, 48 h; actives raise or lower the signal. Put shortly:
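HepaRG cells in serum-free induction medium, 0.5% DMSO vehicle, exposed 48 h in duplicate over 8 half-log concentrations from 100 uM. CAT mRNA measured by qRT-PCR, normalized to ACTB, GAPDH, POLR2A; bidirectional fit versus DMSO.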

Read-out in test [4]: flavin-containing dimethylaniline monooxygenases 3 (FMO3), FMO3 (gene 2328)
Description: LTEA_HepaRG_FMO3: Life Technologies and Expression Analysis (LTEA) Assay for flavin-containing dimethylaniline monooxygenases 3 (FMO3) using HepaRG (AID 2283453). Conditions: mRNA level, 48 h; actives raise or lower the signal. Put shortly:
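Differentiated HepaRG cells in serum-free induction medium, exposed 48 h in duplicate to 8 half-log concentrations up to 100 uM in 0.5% DMSO. FMO3 mRNA by qRT-PCR, normalized to ACTB, GAPDH, POLR2A; bidirectional fit vs DMSO.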

Read-out in test [5]: Cytochrome P450 (CYP1A1), CYP1A1 (gene 1543)
Description: LTEA_HepaRG_CYP1A1: Life Technologies and Expression Analysis (LTEA) Assay for Cytochrome P450 (CYP1A1) using HepaRG (AID 2283454). Conditions: mRNA level, 48 h; actives raise or lower the signal. Put shortly: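 Using HepaRG cultures with 0.5% DMSO as vehicle, eight-concentration exposures (max 100 uM) lasted 48 h. Transcript levels were measured by TaqMan qRT-PCR and normalized to ACTB, GAPDH and POLR2A.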

Read-out in test [6]: CFLAR gene, CFLAR (gene 8837)
In words: LTEA_HepaRG_CFLAR: Life Technologies and Expression Analysis (LTEA) Assay for CFLAR gene using HepaRG (AID 2283455). Particulars: mRNA level, 48 h; actives raise or lower the signal. Put shortly:
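Differentiated HepaRG cells in serum-free induction medium were exposed 48 h in duplicate to eight half-log concentrations up to 100 uM in 0.5% DMSO; mRNA measured by TaqMan qRT-PCR, normalized to ACTB, GAPDH, POLR2A; bidirectional fitting versus DMSO.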

Read-out in test [7]: Forkhead box O1 (FOXO1), FOXO1 (gene 2308)
Description: LTEA_HepaRG_FOXO1: Life Technologies and Expression Analysis (LTEA) Assay for Forkhead box O1 (FOXO1) using HepaRG (AID 2283456). Particulars: mRNA level, 48 h; actives raise or lower the signal. Put shortly:
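Differentiated HepaRG cells, in serum-free induction medium with 0.5% DMSO, exposed 48 h in duplicate to 8-point half-log series from 100 uM. FOXO1 mRNA measured by TaqMan qRT-PCR, normalized to ACTB, GAPDH, POLR2A; bidirectional fit versus DMSO.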

Test [8] in a line: CEETOX_H295R_TESTO: CeeTox H295R High-throughput Steroidogenesis Assay for Testosterone (TESTO) (AID 2283457).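 Note: cells exposed to chemicals for 48 h before medium collection.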 Conditions: actives raise or lower the signal. The procedure, abridged:
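Steroidogenesis in H295R cells following OECD 456 with minor changes; 48 h exposure. Medium testosterone by HPLC-MS/MS, DMSO as baseline, with MTT viability run in parallel.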

Read-out in test [9]: growth arrest and DNA damage 45 (GADD45A), GADD45A (gene 1647)
Description: LTEA_HepaRG_GADD45A: Life Technologies and Expression Analysis (LTEA) Assay for growth arrest and DNA damage 45 (GADD45A) using HepaRG (AID 2283458). Conditions: mRNA level, 48 h; actives raise or lower the signal. Put shortly:
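Cells plated and cultured 48 h, switched to serum-free induction medium, then dosed for 48 h (100 uM top, half-log dilutions, 0.5% DMSO). RNA was isolated and transcript measured by Fluidigm qRT-PCR.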

Read-out in test [10]: Forkhead box O3 (FOXO3), FOXO3 (gene 2309)
In words: LTEA_HepaRG_FOXO3: Life Technologies and Expression Analysis (LTEA) Assay for Forkhead box O3 (FOXO3) using HepaRG (AID 2283459). Conditions: mRNA level, 48 h; actives raise or lower the signal. The procedure, abridged:
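Differentiated human HepaRG cells, 48 h post-plating, exposed in duplicate for 48 h in serum-free induction medium; 8-point half-log series from 100 uM in 0.5% DMSO. FOXO3 mRNA by TaqMan qRT-PCR, normalized to ACTB/GAPDH/POLR2A; bidirectional fit versus DMSO.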

Read-out in test [11]: ABC Transporter (ABCB1), ABCB1 (gene 5243)
In words: LTEA_HepaRG_ABCB1: Life Technologies and Expression Analysis (LTEA) Assay for ABC Transporter (ABCB1) using HepaRG (AID 2283460). Particulars: mRNA level, 48 h; actives raise or lower the signal. Put shortly: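 HepaRG cells exposed in duplicate for 48 h in serum-free induction medium to eight half-log concentrations up to 100 uM in 0.5% DMSO. ABCB1 mRNA quantified by qRT-PCR, normalised to ACTB, GAPDH and POLR2A; fitted bidirectionally versus DMSO.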

Read-out in test [12]: growth arrest and DNA damage 45 (GADD45B), GADD45B (gene 4616)
In words: LTEA_HepaRG_GADD45B: Life Technologies and Expression Analysis (LTEA) Assay for growth arrest and DNA damage 45 (GADD45B) using HepaRG (AID 2283461). Conditions: mRNA level, 48 h; actives raise or lower the signal. Put shortly:
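Human HepaRG monolayers receive chemicals for 48 h at eight half-log concentrations, highest 100 uM, in 0.5% DMSO. Expression is measured by TaqMan qRT-PCR and normalized to ACTB, GAPDH and POLR2A.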

Read-out in test [13]: ABC Transporter (ABCB11), ABCB11 (gene 8647)
Description: LTEA_HepaRG_ABCB11: Life Technologies and Expression Analysis (LTEA) Assay for ABC Transporter (ABCB11) using HepaRG (AID 2283463). Conditions: mRNA level, 48 h; actives raise or lower the signal. The procedure, abridged: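 Differentiated human HepaRG cells in serum-free induction medium, dosed in duplicate for 48 h. Eight-point half-log series from 100 uM in 0.5% DMSO; ABCB11 mRNA by qRT-PCR, normalized to ACTB, GAPDH, POLR2A, fitted bidirectionally versus DMSO.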

Read-out in test [14]: ABC Transporter (ABCC2), ABCC2 (gene 1244)
Description: LTEA_HepaRG_ABCC2: Life Technologies and Expression Analysis (LTEA) Assay for ABC Transporter (ABCC2) using HepaRG (AID 2283464). Particulars: mRNA level, 48 h; actives raise or lower the signal. The procedure, abridged: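 After plating and 48 h culture, HepaRG medium is replaced with serum-free induction medium and chemicals are added (8 concentrations, max 100 uM, 0.5% DMSO) for 48 h. Total RNA then undergoes qRT-PCR for ABCC2 with housekeeping normalization.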

Read-out in test [15]: Broad substrate specificity ATP-binding cassette transporter ABCG2 (Homo sapiens) (UniProt Q9UNQ0)
Description: LTEA_HepaRG_ABCG2: Life Technologies and Expression Analysis (LTEA) Assay for ABC Transporter (ABCG2) using HepaRG (AID 2283465). Particulars: mRNA level, 48 h; actives raise or lower the signal. The procedure, abridged:
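Differentiated HepaRG cells were exposed for 48 h in serum-free induction medium to 8 half-log concentrations, top 100 uM, in 0.5% DMSO. ABCG2 mRNA was measured by qRT-PCR, normalized to ACTB, GAPDH and POLR2A, with bidirectional fitting versus DMSO.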

Read-out in test [16]: Peroxisomal acyl-coenzyme A oxidase 1 (ACOX1) gene, ACOX1 (gene 51)
Description: LTEA_HepaRG_ACOX1: Life Technologies and Expression Analysis (LTEA) Assay for Peroxisomal acyl-coenzyme A oxidase 1 (ACOX1) gene using HepaRG (AID 2283467). Particulars: mRNA level, 48 h; actives raise or lower the signal. Put shortly: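 HepaRG cells, plated 48 h then switched to serum-free induction medium, were exposed in duplicate for 48 h to 8-point half-log concentrations up to 100 uM in 0.5% DMSO. ACOX1 mRNA was measured by qRT-PCR, normalized to ACTB/GAPDH/POLR2A, and fitted bidirectionally versus DMSO.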

Read-out in test [17]: Alkaline Phosphatase, Placental (ALPP) gene, ALPP (gene 250)
In words: LTEA_HepaRG_ALPP: Life Technologies and Expression Analysis (LTEA) Assay for Alkaline Phosphatase, Placental (ALPP) gene using HepaRG (AID 2283468). Conditions: mRNA level, 48 h; actives raise or lower the signal. Put shortly: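 Using human liver HepaRG cells, chemicals are tested in duplicate over 48 h at half-log concentrations topping at 100 uM; phenobarbital 1 mM serves as induction control. ALPP mRNA change by qRT-PCR, bidirectional fit against vehicle.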

Read-out in test [18]: Cyclin D1 (CCND1), CCND1 (gene 595)
Description: LTEA_HepaRG_CCND1: Life Technologies and Expression Analysis (LTEA) Assay for Cyclin D1 (CCND1) using HepaRG (AID 2283451). Particulars: mRNA level, 48 h; actives raise or lower the signal. The procedure, abridged:
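Expression change is measured by qRT-PCR in HepaRG cells after 48 h treatment across eight concentrations topping at 100 uM, with duplicate wells and DMSO (0.5%) serving as baseline for bidirectional fitting.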

Read-out in test [19]: ABC Transporter (ABCC3), ABCC3 (gene 8714)
In words: LTEA_HepaRG_ABCC3: Life Technologies and Expression Analysis (LTEA) Assay for ABC Transporter (ABCC3) using HepaRG (AID 2283462). Particulars: mRNA level, 48 h; actives raise or lower the signal. The procedure, abridged: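 Transcriptional change of ABCC3 in HepaRG after 48 h treatment, determined by qRT-PCR normalized to endogenous controls. Concentrations spanned eight half-log steps to 100 uM in 0.5% DMSO.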

Active and inactive are the calls of the source. Rule for the calls: active = hit-call score of the fitted dose curve at least 0.9, where 1 is the maximum; inactive = score below 0.9.

Sequence of Broad substrate specificity ATP-binding cassette transporter ABCG2 (Homo sapiens) (Q9UNQ0 whole entry, looked up): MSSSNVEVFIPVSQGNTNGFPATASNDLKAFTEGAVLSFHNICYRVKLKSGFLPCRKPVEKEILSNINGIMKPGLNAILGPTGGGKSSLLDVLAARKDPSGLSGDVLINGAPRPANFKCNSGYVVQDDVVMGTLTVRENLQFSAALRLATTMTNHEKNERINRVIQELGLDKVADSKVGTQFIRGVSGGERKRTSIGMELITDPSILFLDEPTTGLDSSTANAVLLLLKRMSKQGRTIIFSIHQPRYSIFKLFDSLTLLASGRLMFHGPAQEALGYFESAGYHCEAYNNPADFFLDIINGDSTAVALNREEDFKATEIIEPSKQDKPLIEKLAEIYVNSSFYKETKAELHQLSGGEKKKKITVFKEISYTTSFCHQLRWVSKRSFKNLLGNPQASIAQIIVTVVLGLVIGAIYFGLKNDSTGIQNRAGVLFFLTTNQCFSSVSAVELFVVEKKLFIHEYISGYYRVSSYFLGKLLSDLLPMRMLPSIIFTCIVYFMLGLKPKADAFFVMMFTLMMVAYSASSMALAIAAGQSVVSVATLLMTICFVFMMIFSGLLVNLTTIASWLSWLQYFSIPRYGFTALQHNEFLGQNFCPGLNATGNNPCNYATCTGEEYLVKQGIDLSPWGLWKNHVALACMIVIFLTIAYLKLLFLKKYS

Broadly, the AC50 is the midpoint of the concentration-response curve, whichever way the signal moves. Regarding `O=c1c(-c2ccc(O)cc2)coc2cc(O)ccc12`, the molecule was classed as inactive in test [1], in [2], in test [3], in test [4], in test [5] and in test [6]. The call in test [7], in test [9], in test [10], in test [11], in test [12] and in test [13] was inactive. For the same molecule, the outcome in test [14], in test [15], in test [16] and in test [17] was inactive. In addition, the AC50 in [8] is 16.4 µM (active).

Regarding `CCCCCCCC(=O)O`, the call in [1], in [2], in [18], in [3], in test [4] and in test [5] was inactive. Besides, the molecule was called inactive in test [6], in [7], in [9], in [10], in [12] and in test [19]. In addition, the molecule was called inactive in test [13], in test [14], in test [15] and in [17]. The concentration at half-maximal activity (AC50) in test [11] was 12.4 µM (active); in test [16], 12.5 µM (active).

On to `CCN(CC)CCNc1ccc(CNC=O)c2sc3ccc(OC)cc3c(=O)c12`, for which the call in [1], in test [2], in [18], in test [9] and in test [17] was inactive. In addition, the AC50 was 17.5 µM (active) in test [3]; 34.6 µM (active) in [4]; 4.07 µM (active) in [5]; 27.5 µM (active) in test [6]; 13.3 µM (active) in test [7]; 50 µM (active) in [10]. Moreover, the half-maximal activity concentration (AC50) was 60.8 µM (active) in test [11]; 11.4 µM (active) in test [12]; 86.6 µM (active) in test [19]; 11.4 µM (active) in test [13]; 77.5 µM (active) in test [14]; 9.65 µM (active) in [15]. Besides, the AC50 in [16] is 50 µM (active).
